# This is a sample that favours compounds with a hit; in the whole collection about 21% have one here.
# HCV inhibitor: inhibitors of hepatitis C virus infection. Potency, µM (titrated, usually from 41.8 µM), for inactives: top-dose activity change, negative = inhibition, most hits filed as inhibitors. 340,000 tested, 3.4% active. Huh7.5.1 HCVcc-Cre infection, luciferase reporter, 44 h. AID 651820; further: potency means the concentration at half of the fitted maximal effect; on the % scale 0 is the no-effect control and ±100 the full control effect
#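 HCVcc-Cre virus at an moi near 0.5 was added right after compound to cells cultured 4 h from seeding (1,000 cells/well). Luciferase activity was determined 44 h later, 15 min after substrate addition at RT.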
# Pf growth 48h: inhibits P. falciparum growth in the first generation, 48 h; P. falciparum luciferase growth in erythrocytes, 48 h; Potency, µM (top dose mostly 28.7 µM), for inactives: at the top dose activity change, negative = inhibition, most hits filed as inhibitors; AID 504832; 310,000 tested, 5.9% active; further: potency means the concentration at half of the fitted maximal effect; on the % scale 0 is the no-effect control and ±100 the full control effect
#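 Firefly luciferase activity from engineered P. falciparum reports growth; inhibitors lower the luminescent signal. Cultures contained 2% hematocrit erythrocytes at 0.1% final parasitemia.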
# Shiga inhibitor: inhibitors of Shiga toxin in Vero cells; Vero cells, Shiga toxin protein synthesis inhibition reporter; inhibition, % at 38.7 µM; 290,000 tested, 9.2% active; in the data active means inhibition mostly above about 28%, no sharp cut-off; inactive means mostly below about 43%; further: 0% is about no effect
# Pf growth 96h: inhibits malaria parasite growth, 96 h | P. falciparum luciferase reporter growth, 96 h | Potency, µM (doses to about 28.7 µM), inactives show at the highest dose activity change, negative = inhibition, most hits filed as inhibitors | 320,000 tested, 6.9% active; further: potency means the concentration at half of the fitted maximal effect; on the % scale 0 is the no-effect control and ±100 the full control effect
#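 Parasite growth measured via integrated firefly luciferase reporter in P. falciparum. Infected erythrocytes at 2% hematocrit, 0.05% parasitemia final were treated 96 hours at 37 C under 5% CO2, and luminescence was read.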
# Cycloheximide cs: counter-screen hit for Shiga toxin inhibitors, cycloheximide | cell reporter, cycloheximide protein synthesis inhibition counterscreen | max response, % | 300,000 tested, 12% active | AID 2314; in the data active means max response mostly above about 13%, no sharp cut-off; inactive means mostly below about 14%; further: read at 38.3 µM for the half of the compounds with a filed dose; 0% is about no effect
# HCMV antiviral: inhibitors of human cytomegalovirus. HFF cells, HCMV-luciferase reporter, 72 h; active compounds read low. 410,000 tested, 4.5% active. activity change, negative = inhibition, % at 57.5 µM; in the data active means activity change below about -60%; inconclusive means no clear call, values can overlap the other calls; inactive means above about -39%; further: on the % scale 0 is the no-effect control and ±100 the full control effect
#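 Luciferase read-out from HCMV-luciferase-infected HFFs (MOI 1 PFU/cell) 72 h post infection at 37C; compounds added after 16 h cell attachment; activity normalized between buffer-only basal and Salinomycin (10uM) inhibitor controls.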
# The depositor's hits bear a star; ? = inconclusive; / = no result given. Unless noted, the call rests on the fitted dose curve; in most records, active means well fitted inhibition curve with a large enough effect; inconclusive means small, poorly fitted or top-dose-only effect, or another doubt; inactive means no such curve, though single readings can be large or run the other way.
SMILES,HCV inhibitor,Pf growth 48h,Shiga inhibitor,Pf growth 96h,Cycloheximide cs,HCMV antiviral
Cc1cc(C(=O)N2CCCC(N3CCN(c4ccccc4C)CC3)C2)nc(C)n1 (stereo not drawn),5%,-11%,6,35%,3,4
C#CCN1C(=O)S/C(=C\c2ccc(N3CCOCC3)cc2C)C1=O,0%,67%,70*,16%,24*,12
COC(=O)Cc1cc(=O)[nH]c(/N=C(\N)Nc2ccc(C(C)C)cc2)n1,-24%,24%,11,0.83µM*,-2,?
COc1cc(CN2CC(=O)N(c3ccc(C)cc3)C2=S)cc(OC)c1OC,?,0.83µM*,-10,-14%,0,31
Cc1ccc(OCC(=O)Nc2ccc(S(=O)(=O)N3CCOCC3)cc2)c(C)c1,5%,?,15,20%,-3,-12
COc1ccc(OCCN2CCOCC2)cc1,10%,8%,19,?,-1,40
CC1(C)CC(CCN(Cc2ccccc2)C(=O)c2ccco2)(c2ccccc2)CCO1 (stereo not drawn),-2%,?,-8,1.9µM*,-2,-38
COc1cccc(CC(Cc2nc3ccccc3[nH]2)c2nc3ccccc3[nH]2)c1 (stereo not drawn),8%,-25%,30,?,35*,-7
Cc1ccc(-c2nnc(Nc3ccc(OC(F)(F)Cl)cc3)c3ccccc23)cc1S(=O)(=O)NC(C)(C)CO,/,/,/,/,/,-95*
CCOc1ccc(C(=O)COC(=O)c2nc3nccc(C)n3n2)cc1,29%,21%,/,14%,/,15
Cc1cccc(C)c1OCC(=O)OCC(=O)Nc1ccc(Cl)cn1,29%,16%,/,-20%,/,-17
COC(=O)Cc1cc(=O)[nH]c(/N=C(\N)Nc2cccc(C)c2)n1,11%,19%,-42,12µM*,-3,?
CN(c1ccccc1)S(=O)(=O)c1cccc(NC(=O)c2ccc3ncsc3c2)c1,11µM*,?,-6,10µM*,-1,0
N#CCCCCn1ccc(NC(=O)c2ccc(Cl)cc2O)n1,-2%,/,/,/,/,66
COc1ccccc1NS(=O)(=O)c1cc(NC(=O)c2ccccc2[N+](=O)[O-])ccc1N1CCOCC1,?,/,/,/,/,-24
CCCCC(=O)/C=C/n1c(=S)oc2ccccc21,?,35%,44*,47%,35*,-101*
Cc1onc(-c2c(F)cccc2Cl)c1C(=O)OCC(=O)NC(c1ccccc1)c1ccccc1,-19%,12µM*,-8,/,8,10
O=C(C[C@H]1C=C[C@@H](NC(=O)c2ccncc2)[C@@H](CO)O1)NCC1CC1,/,/,/,/,/,-3
CCCc1nn(C)c(C(=O)Nc2cccc(Cl)c2)c1Cl,?,137%,66*,198%,50*,-64*
O=C(Nc1cccc(F)c1)C1CCCN(S(=O)(=O)c2cccc3cccnc23)C1 (stereo not drawn),?,9.3µM*,9,?,0,51
Cc1nc(N2CCCCC2)c2c(C)c(C(=O)Nc3cccc(C(F)(F)F)c3)sc2n1,25µM*,2.6µM*,17,-30%,7,-60*
Cc1cccc(N2CCN(C(=O)c3c(Cl)cnn3C)CC2)c1C,?,3%,-29,3%,-3,27
CC1(C)OC(=O)C2=C(C[C@@H](CCOCc3ccccc3)O[C@H]2c2ccc(F)cc2)O1,/,/,/,/,/,0
CCCOc1ccc(C2=NNC(c3cccs3)=Nc3ccc(OC)cc32)cc1,10%,?,98*,-1%,57*,2
O=C(COc1ccc(-c2ccccc2)cc1)Nc1cccnc1,?,34%,/,-21%,/,?
SMILES,HCV inhibitor,Pf growth 48h,Shiga inhibitor,Pf growth 96h,Cycloheximide cs,HCMV antiviral
CCCCN(C(=O)c1ccc(Cl)cc1)C1CC2CCC(C1)N2C (stereo not drawn),11µM*,?,-12,?,-2,-7
CC(=O)Nc1sc(N/N=C/c2ccc(O)cc2)nc1-c1ccc(C)cc1,?,?,15,?,11,58
Cc1cc(C(=O)OCC(=O)N2c3ccccc3CC2C)c(C)o1 (stereo not drawn),-14%,?,36*,-2%,12,4
COc1ccc(CNC(=O)N2CCN(c3cccc(Cl)c3)CC2)cc1OC,?,18%,-6,?,-3,-1
Cc1cc(NC(=O)CCCn2ccc([N+](=O)[O-])n2)n(Cc2ccc(F)cc2)n1,?,1%,-9,-22%,13,-84*
COc1cc(C(=O)NC2CCCNC2)cc(OC)c1OC (stereo not drawn),/,/,-5,/,-3,/
Cc1cc(C)c(NC(=O)c2ccc(CN3CCc4ccccc4C3)cc2)c(C)c1,8.9µM*,/,-4,7.4µM*,7,-34
COC(C(=O)N1CCC(n2nccc2NC(=O)C2CC2)CC1)c1ccccc1 (stereo not drawn),-5%,-6%,107*,38%,41*,83
CCOc1ccccc1Nc1ncnc2ccc(Br)cc12,22µM*,6%,2,?,-4,-30
Cc1ccccc1C(=O)OCc1nnc(-c2ccc(Cl)cc2)o1,3%,19%,45*,39%,25*,51
Cc1cc(-n2c(C)cc(C(=O)CSc3nncn3C)c2C)no1,?,/,/,/,/,-24
COc1ccc(NC(=O)CN2C(=O)COc3ccc(S(=O)(=O)NC4CCCC4)cc32)cc1OC,/,/,/,/,/,7
COc1cccc(CNC(=O)CCCSc2ccccc2)c1,?,0%,35,0%,16,20
Brc1ccc(N=NNc2ccccc2)cc1,-1%,69%,92*,34%,35*,26
CCn1cc(C(=O)N[C@@H](CCSC)C(=O)NCCO)c(=O)c2cc3c(cc21)OCO3,14%,8.3µM*,-3,6.6µM*,-3,-35
O=C(COc1ccccc1Cl)Nc1ccccc1C(=O)Nc1cccc(C(=O)O)c1,27%,56%,33,26%,40*,0
COc1cc(SC)ccc1C(=O)N(Cc1ccccc1)c1ccccn1,0%,12%,62,9%,3,-9
Cc1nnc(NC(=O)C2CC(=O)N(Cc3ccccc3)C2)s1 (stereo not drawn),3%,-7%,-6,?,1,-4
COC(=O)c1c(NC(=O)c2ccc(S(=O)(=O)N3CCOCC3)cc2)sc2c1CCN(C)C2,?,13µM*,-6,?,-2,19
CCOc1ccc(NC(=O)CCNC(=O)c2ccco2)cc1,-17%,17%,14,32%,19*,-34
CCN(C(=O)CSc1nnc(Nc2ccc(OC)cc2)s1)C1CCS(=O)(=O)C1 (stereo not drawn),-21%,/,/,/,/,97
O=C1CSC(c2cccs2)N1c1nncs1 (stereo not drawn),/,/,/,/,/,10
Cc1cc(=O)[nH]c(SCC(=O)Nc2cccc(C(F)(F)F)c2)n1,29%,11%,-15,/,-2,22
CCOC(=O)c1sc(NC(=O)Cc2ccccc2OC)nc1C,?,0%,-4,1%,4,1

# Screening data: PubChem, National Center for Advancing Translational Sciences (NCATS)
